Experiment [1] in a line: viability loss in pontine glioma line – cell-based, JHH-DIPG-1, MIPE4.0, CellTiter-Glo, qHTS, dose response (AID 1347062; cut-off not given, nearly all actives have AC50 up to about 27 µM;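 for AC50: cells exposed to compound for two days before readout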). Particulars: JHH-DIPG-1 viability, CellTiter-Glo ATP luminescence. (In general: ATP-based viability assays read luminescence as a measure of living cells.)
The nature of experiment [2]: viability loss in pontine glioma line – cell-based, SU-DIPG-IV, MIPE4.0, CellTiter-Glo, qHTS, dose response (AID 1347063).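 Note: compound exposure lasted 48 hours before the viability readout.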 Particulars: CellTiter-Glo ATP luminescence.
Experiment [3] is described as follows: viability loss in pontine glioma line – cell-based, SU-DIPG-XXV, MIPE5.0, CellTiter-Glo, qHTS, dose response (AID 1347065; cut-off not given, nearly all actives have AC50 up to about 26 µM;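 note: cells exposed to compound for 48 hours before ATP readout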). Particulars: CellTiter-Glo ATP luminescence.
Experiment [4] is described as follows: growth inhibition of DIPG cells – cell-based, MIPE4.0 library, CellTiter-Glo luminescence, qHTS (AID 1347066).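 Note: cells exposed to compound for 48 hours before readout.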 The note with it: SU-DIPG-VI viability, CellTiter-Glo ATP luminescence.
Experiment [5] is described as follows: JHH-DIPG-1 glioma cell viability, MIPE5.0 library, CellTiter-Glo luminescence, qHTS (AID 1347067; cut-off not given, nearly all actives have AC50 up to about 26 µM;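 note: cells exposed to compound for 48 hours before readout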). Particulars: JHH-DIPG-1 glioma viability, CellTiter-Glo ATP luminescence.
Experiment [6] can be described thus: viability loss with induced miR-34 in A549 – imaging, A549 dox-inducible miR-34, nuclei and caspase counts, primary screen (AID 1347080;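 active = compounds whose cell count with miR-34 switched on is under 0.7 times the count with it off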). Particulars: A549 miR-34 inducible, Hoechst nuclei count, 48 h.
The nature of experiment [7]: MELAS cybrid and Rieske KO viability enhancers – cell-based, MELAS cybrids, Rieske KO mouse fibroblasts, CellTiter-Glo, primary screen (AID 1508586;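 active = mean z-score across replicates of 1.96 or higher in either the MELAS or the Rieske mutant cell line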;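 note: z relative to plate mean and SD of compound and empty wells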). Particulars: low glucose.
A short description of experiment [8]: viability loss in pontine glioma line – cell-based, SU-DIPG-XIII, MIPE5.0, CellTiter-Glo, qHTS, dose response (AID 1347064; cut-off not given, nearly all actives have AC50 up to about 23 µM;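 for AC50: cells exposed to compound for 48 hours before the viability read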). The note with it: CellTiter-Glo ATP luminescence.
Experiment [9] can be described thus: growth inhibition of DIPG cells – cell-based, MIPE5.0 library, qHTS (AID 1347068; cut-off not given, nearly all actives have IC50 up to about 30 µM;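 for IC50: cells exposed to compound for 48 hours before viability readout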). The note with it: SU-DIPG-XXV viability. A general note: qHTS replaces the single test concentration by a dilution series.
Experiment [10] can be described thus: compounds altering HSF1 focus formation in cells – imaging, Selleck Cancer Library (AID 1347162; in the data active = plate-normalised HSF1 focus index below about 0.46). Particulars: human cells, HSF1 nuclear foci imaging, at 10 µM; SSMD: measured here: HSF1 foci SSMD mean; cell count: measured here: cell number; plate-normalised HSF1 focus index: stronger effect = lower value.
The nature of experiment [11]: viability loss in pontine glioma line – cell-based, SU-DIPG-XIII, MIPE4.0, CellTiter-Glo, qHTS, dose response (AID 1347061; cut-off not given, nearly all actives have AC50 up to about 37 µM;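 note: cells exposed to compound for 48 hours before readout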). The note with it: CellTiter-Glo ATP luminescence.
A short description of experiment [12]: growth inhibition, single agent or in combination, cell-based, chromothripsis tumors, cisplatin or BGB combos (AID 1671449; in the data active = inhibition above about 80%;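 note: cells exposed for 96 hours; 0% = vehicle DMSO and 100% = killing by high DMSO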). Particulars: LFS_MB_P medulloblastoma cells.
Experiment [13] in a line: growth inhibition, single agent and combos, cell-based, chromothripsis tumors, cisplatin or BGB combos (AID 1671450; in the data active = inhibition above about 80%;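 note: cells exposed to compound for four days; 0% = vehicle DMSO and 100% = cell killing by high DMSO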). Particulars: HDN33 neuroblastoma cells, stronger effect = higher value.
A short description of experiment [14]: growth inhibition, single agents and combos, ICB984, cell-based, cisplatin or BGB combos, synergistic combos for chromothripsis tumors (AID 1671451; call rule not given here;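 note: cells exposed for 96 hours before readout; 0% = vehicle DMSO and 100% = killing by high DMSO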). Particulars: ICB984 medulloblastoma cells, drug combinations, stronger effect = higher value.
Experiment [15] in a line: growth inhibition, single agents and combos, HTB85, cell-based, BGB or cisplatin IC20 combos, synergistic combos for chromothripsis tumors (AID 1671453; in the data active = inhibition above about 80%;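 note: cells exposed for 96 hours before readout; 0% = vehicle DMSO and 100% = high DMSO killing control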). Particulars: HTB85 osteosarcoma cells, drug combinations, stronger effect = higher value.
The nature of experiment [16]: growth inhibition, MDA-MB-436, cell-based, BGB or cisplatin combos, synergistic combos for chromothripsis tumors (AID 1671458; call rule not given here;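 note: cells exposed for 96 hours; 0% = vehicle DMSO and 100% = killing by high DMSO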). Particulars: MDA-MB-436 breast carcinoma growth inhibition, drug combinations, stronger effect = higher value.
Experiment [17] is described as follows: BT084 cell growth, single and combined drugs, ICGC_MB145, cisplatin and BGB IC40 combos (AID 1671461; in the data active = inhibition above about 80%;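 note: cells exposed to drugs for 96 hours; 0% = vehicle DMSO and 100% = high DMSO full killing control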). Particulars: BT084 medulloblastoma cells, drug combinations, stronger effect = higher value.
Experiment [18] can be described thus: RCMB18 cell growth, single agent and combined, cisplatin and BGB IC40 combos (AID 1671462; in the data active = inhibition above about 80%;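 note: cells exposed to compound for four days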). The note with it: RCMB18 medulloblastoma cells, stronger effect = higher value.
Experiment [19] in a line: CRL1545 cell growth, single agent and combined, cisplatin and BGB IC20 combos (AID 1671464; in the data active = inhibition above about 80%;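 note: cells exposed to compound for 96 hours before readout; 0% = vehicle DMSO and 100% = high DMSO killing control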). The note with it: CRL1545 osteosarcoma cells, stronger effect = higher value.
Where [20] appears, read: stronger effect = lower value, cell number ratio, induced over uninduced.
The mark [21] stands for this setting: measured here: relative caspase fold change +Dox/-Dox.
Setting [22] is: measured here: total cells with miR-34 induction, stronger effect = lower value.
The mark [23] stands for this setting: measured here: total cells without miR-34 induction.
Where [24] appears, read: measured here: with BGB IC20 combination, at 0.5 µM.
[25] abbreviates: measured here: with cisplatin IC20 combination, at 0.5 µM.

Inconclusive results are not listed. Activity calls are given as the source filed them. Unless noted, no cut-off is given here; in the data, nearly all actives have AC50 up to about 30 µM.

For `COc1ccc(Cn2ccc3ccc(C(=O)NO)cc32)cc1`, the molecule was classed as inactive in [1], in experiment [2], in [3], in [4] and in experiment [5]. Also, the fold change in experiment [6] (setting [20]) was 0.793 (inactive); in experiment [6] (setting [21]) it was 0.954. In addition, the cell count in experiment [6] (setting [22]) worked out at 5300; in experiment [6] (setting [23]) it was 6690. The z-score is -0.343 (inactive) in experiment [7] (MELAS cybrid survival, CellTiter-Glo 48 h, stronger effect = higher value) and 0.636 in experiment [7] (Rieske KO mouse fibroblast survival, CellTiter-Glo 72 h).

Turning to `CCn1c(=O)c2c(nc(/C=C/c3ccc(OC)c(OC)c3)n2C)n(CC)c1=O`, the outcome in experiment [1], in [2], in [8], in [4], in experiment [5] and in experiment [9] was inactive.

Turning to `CCCCCCCc1ccc(CCc2cccc(O)c2C(=O)O)cc1`, the outcome in [1], in experiment [2], in experiment [3], in experiment [5] and in experiment [9] was inactive. Moreover, the SSMD in [10] worked out at 0.921. The molecule further showed a cell count in experiment [10] of 6030. The plate-normalised HSF1 focus index in [10] was 1.06 (inactive).

Turning to `COC(=O)C1=CO[C@@H](O)[C@@H]2C(CO)=CC[C@H]12`, the result in experiment [11] was inactive. Also, the fold change is 1 (inactive) in experiment [6] (setting [20]) and 0.878 in experiment [6] (setting [21]). Also, the cell count in [6] (setting [22]) and in experiment [6] (setting [23]) was 10100 each time.

In the case of `Cn1cc(-c2[nH]c3cc(NC(=O)[C@H](N)C4CCCCC4)cc4c3c2C=NNC4=O)cn1`, the AC50 is 0.418 µM (active) in experiment [1]; 1.18 µM (active) in [2]; 2.09 µM (active) in [8]; 1.18 µM (active) in experiment [3]; 16.6 µM (active) in experiment [5]. Also, the IC50 in experiment [9] was 4.68 µM (active). This molecule also gave an SSMD in experiment [10] of -1.12. Also, the cell count in experiment [10] is 6990. For the same molecule, the plate-normalised HSF1 focus index in experiment [10] is 0.932 (inactive).

Take `O=c1[nH]nc(OCCCc2ccc(Cl)cc2)c(NCc2cccnc2)c1Br`: the AC50 in experiment [1] was 23.5 µM (active); in [2], 18.7 µM (active); in experiment [4] it was 18.7 µM (active).

Take `C[C@H](NC(=O)[C@@H](O)c1cc(F)cc(F)c1)C(=O)N[C@@H]1C(=O)N(C)c2ccccc2-c2ccccc21`: the molecule was classed as inactive in experiment [1], in experiment [2], in experiment [8], in experiment [4], in experiment [5] and in experiment [9].

As for `CO[C@H]1/C=C/O[C@@]2(C)Oc3c(C)c(O)c4c(O)c(c(/C=N\N5CCN(C6CCCC6)CC5)c(O)c4c3C2=O)NC(=O)/C(C)=C\C=C\[C@H](C)[C@H](O)[C@@H](C)[C@@H](O)[C@@H](C)[C@H](OC(C)=O)[C@@H]1C`, the AC50 in [1] was 0.105 µM (active); in experiment [2] it was 0.0935 µM (active); in [8], 23.5 µM (active); in experiment [3], 26.3 µM (active). Moreover, in experiment [9], the IC50 is 20.9 µM (active). Moreover, the inhibition in experiment [12] (at 0.5 µM, stronger effect = higher value) is 5.09% (inactive); in [12] (measured here: combination with BGB IC20, at 0.005 µM), -7.42%; in experiment [12] (measured here: combination with BGB IC40, at 0.005 µM) it was -15%; in experiment [12] (measured here: combination with BGB IC40, at 0.05 µM) it was -18.2%; in [12] (measured here: combination with cisplatin, at 0.5 µM, stronger effect = higher value) it was -6.85%; in [12] (measured here: combination with cisplatin, at 5 µM, stronger effect = higher value), 15%. Also, the inhibition is 85.6% in experiment [13] (BGB combo, at 5 µM); -11.9% (inactive) in [13] (at 0.5 µM); 6.46% in [13] (cisplatin combo, at 5 µM); -21.1% in [13] (setting [24]); -18.8% in [13] (setting [25]); -3.56% in [13] (single agent, at 5 µM). Further, the inhibition in [14] (BGB IC20 combo, at 0.005 µM) is -21.8%; in experiment [14] (BGB IC40 combo, at 0.005 µM) it was -25.4%; in experiment [14] (BGB IC40 combo, at 0.05 µM), -16.4%; in [14] (at 0.5 µM), -17.3% (inactive); in experiment [14] (cisplatin combo, at 0.05 µM), -19.6%; in experiment [14] (cisplatin combo, at 0.5 µM) it was -17.5%. For the same molecule, the inhibition in experiment [14] (cisplatin combo, at 5 µM) was -18.6%; in experiment [14] (measured here: 5 uM single agent, at 5 µM) it was -17.8%; in experiment [15] (at 0.5 µM), 16% (inactive); in experiment [15] (measured here: with BGB IC20, at 0.5 µM), 12.6%; in [15] (measured here: with BGB IC20, at 5 µM), 76.7%; in [15] (measured here: with cisplatin IC20, at 0.5 µM), 35.8%. Moreover, the inhibition in experiment [15] (measured here: with cisplatin IC20, at 5 µM) was 10.4%; in [15] (single agent, at 5 µM), 35.1%; in experiment [16] (at 0.5 µM), -19% (inactive); in [16] (measured here: BGB combination, at 0.5 µM), -15.7%; in experiment [16] (measured here: BGB combination, at 5 µM), -5.36%; in [16] (measured here: cisplatin combination, at 0.5 µM), -40.9%. Also, the inhibition in experiment [16] (measured here: cisplatin combination, at 5 µM) was -22%; in experiment [17] (at 0.5 µM), -28.3% (inactive); in experiment [17] (cisplatin combination, at 0.5 µM), -31.9%; in experiment [17] (cisplatin combination, at 5 µM) it was -20.9%; in [17] (measured here: BGB IC40 combination 0.05 uM, at 0.05 µM) it was -25.7%; in experiment [17] (single agent, at 5 µM), -12.9%. Further, the inhibition in experiment [18] (at 0.5 µM) is -14.8% (inactive); in [18] (cisplatin combo, at 5 µM) it was 15%; in [18] (measured here: BGB IC40 combination, at 0.05 µM), -18.7%; in [18] (measured here: combination with cisplatin, at 0.5 µM), -14.5%; in experiment [18] (single agent, at 5 µM) it was 27.7%; in experiment [19] (at 0.5 µM), 4.23% (inactive). The inhibition in experiment [19] (setting [24]) was 23.5%; in experiment [19] (setting [25]) it was -7.81%; in experiment [19] (single agent, at 0.05 µM), 8.47%; in experiment [19] (single agent, at 5 µM) it was 73.2%.

In general, AC50 refers to the concentration at which the activity in the assay is half-maximal. As usually defined, the IC50 is the concentration at which inhibition is half-maximal. What is called inhibition is the change of the read-out against control, counted positive when it falls.

Values taken from PubChem BioAssay.
